# Source: PubChem
# Rows were chosen to be rich in hits. Some 0.88% of all compounds tested hit in one or more screens of this group.
# WRN helicase inh: qHTS for Inhibitors of WRN Helicase; WRN helicase unwinding, fluorescent forked duplex, kinetic; Potency, µM (titrated, usually from 114 µM), actives largely listed as inhibitors; actives 0.46% (n = 360,000); further: nearly all actives have a fitted effect of over 55% in size
# Target sequence (Q14191 whole entry, looked up): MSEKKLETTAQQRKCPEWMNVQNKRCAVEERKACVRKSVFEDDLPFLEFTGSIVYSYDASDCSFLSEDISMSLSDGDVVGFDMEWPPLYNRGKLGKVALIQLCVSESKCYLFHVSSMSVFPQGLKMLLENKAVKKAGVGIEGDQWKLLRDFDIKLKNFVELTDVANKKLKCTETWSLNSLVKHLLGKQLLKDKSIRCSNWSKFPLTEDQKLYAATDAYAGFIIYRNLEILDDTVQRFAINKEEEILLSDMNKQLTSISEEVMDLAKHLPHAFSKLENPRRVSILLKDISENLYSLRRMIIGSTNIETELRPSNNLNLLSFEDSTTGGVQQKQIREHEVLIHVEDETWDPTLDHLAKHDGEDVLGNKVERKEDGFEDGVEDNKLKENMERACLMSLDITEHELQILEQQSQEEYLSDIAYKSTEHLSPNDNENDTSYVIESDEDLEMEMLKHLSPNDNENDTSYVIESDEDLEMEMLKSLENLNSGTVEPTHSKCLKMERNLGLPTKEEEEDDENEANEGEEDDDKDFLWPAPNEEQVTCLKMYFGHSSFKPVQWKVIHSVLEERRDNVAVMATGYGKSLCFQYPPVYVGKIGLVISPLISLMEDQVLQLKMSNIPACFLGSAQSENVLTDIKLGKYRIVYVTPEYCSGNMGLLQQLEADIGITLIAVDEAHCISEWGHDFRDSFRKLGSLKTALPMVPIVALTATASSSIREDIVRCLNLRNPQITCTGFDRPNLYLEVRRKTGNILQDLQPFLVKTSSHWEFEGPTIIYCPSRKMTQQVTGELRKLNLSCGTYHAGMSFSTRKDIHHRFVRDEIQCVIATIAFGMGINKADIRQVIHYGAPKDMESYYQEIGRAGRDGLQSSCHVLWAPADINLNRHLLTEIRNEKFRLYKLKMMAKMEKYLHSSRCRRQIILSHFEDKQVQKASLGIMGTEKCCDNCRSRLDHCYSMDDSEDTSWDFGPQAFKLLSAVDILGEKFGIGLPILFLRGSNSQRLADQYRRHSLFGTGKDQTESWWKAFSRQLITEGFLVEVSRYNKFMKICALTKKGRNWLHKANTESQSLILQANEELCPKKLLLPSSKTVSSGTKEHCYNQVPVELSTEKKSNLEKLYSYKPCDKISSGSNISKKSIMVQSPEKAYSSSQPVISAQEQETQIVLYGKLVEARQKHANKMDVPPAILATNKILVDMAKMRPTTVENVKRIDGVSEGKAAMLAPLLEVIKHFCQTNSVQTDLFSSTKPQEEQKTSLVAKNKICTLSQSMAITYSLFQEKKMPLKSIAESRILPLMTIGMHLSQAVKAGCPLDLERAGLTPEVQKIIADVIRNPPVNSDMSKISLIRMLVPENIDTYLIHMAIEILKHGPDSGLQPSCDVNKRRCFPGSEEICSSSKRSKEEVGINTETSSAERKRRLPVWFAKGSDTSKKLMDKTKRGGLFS
#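 Kinetic red-fluorescence monitoring (525/598 nm) tracks WRN helicase activity after 100 nM fluorophore-quencher forked duplex and 2 mM ATP are added to 20 nM enzyme pretreated 15 min at room temperature with compound.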
# BLM inh: qHTS Assay for Inhibitors of Bloom's syndrome helicase (BLM) | RecQ-like DNA helicase BLM (Homo sapiens), P54132 | recombinant BLM DNA unwinding, fluorescence dequenching | Potency, µM (top dose mostly 56.1 µM), most hits filed as inhibitors | actives 0.2% (n = 350,000) | AID 2528, 2010; further: nearly all actives have a fitted effect of over 35% in size
# KAT2A inh: qHTS Assay for Inhibitors of GCN5L2. AID 504327, 2011. actives 0.21% (n = 390,000). GCN5L2 HAT assay, ThioGlo1 CoA-SH fluorescence. Potency, µM (highest dose often 58.9 µM), usual class: inhibitors
#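 Compounds, pin-transferred from DMSO stocks, meet 20nM GCN5L2 for 15 min before the reaction begins with H3(1-25) peptide (75uM) and acetyl-CoA (70uM). Thiol-reactive ThioGlo1 reports CoA release over 20 min at room temperature.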
# APE1 inh: qHTS Assay for Inhibitors of the Human Apurinic/apyrimidinic Endonuclease 1 (APE1). AID 2517, 2012. DNA repair nuclease/redox regulator APEX1 (Homo sapiens), P27695. actives 0.35% (n = 350,000). Potency, µM (titrated, usually from 65.8 µM), most hits filed as inhibitors. recombinant APE1, TAMRA/BHQ-2 abasic DNA cleavage fluorescence; further: nearly all actives have a fitted effect of over 55% in size
#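 Readout is kinetic fluorescence (ex 525, em 598 nm) from cleavage of 50 nM TAMRA/BHQ-2 THF abasic duplex by 0.75 nM APE1, compound added 15 min beforehand at RT.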
# RECQ1 inh: qHTS Assay for Inhibitors of RecQ-Like Dna Helicase 1 (RECQ1) | actives 0.54% (n = 240,000) | Potency, µM (doses to about 57.3 µM), hits mostly inhibitors | RECQ1 DNA unwinding, red fluorescence kinetic read | ATP-dependent DNA helicase Q1 (Homo sapiens), P46063; further: nearly all actives have a fitted effect of over 30% in size
#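 50 nM RECQ1T1 preincubated 15 min with compound in Tris pH 8.0 buffer with MgCl2, DTT, Tween-20 and 2.5 ug/ml poly(dI-dC); started with 200 nM TAMRA/BHQ-2 forked duplex and 2 mM ATP. Unwinding read as fluorescence (525/598 nm), two reads 2 h apart.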
# ERG-DNA inh: qHTS for Small Molecule Inhibitors of the ERG Ets/DNA interaction. fluorescence polarization, His-ERG Ets domain / labelled DNA. Potency, µM (highest dose often 76.9 µM), hits mostly inhibitors. actives 0.028% (n = 370,000). AID 624246, 2012; active means well fitted inhibition curve with a large enough effect in the polarisation, with a control signal flat; inconclusive means small, poorly fitted or top-dose-only effect, or effect the other way, or a change in a side signal; inactive means no such curve, though single readings can be large or run the other way; the % refers to the polarisation;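 further: polarization taken with two DNA probes labelled with fluorescein and Texas red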
#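 His-tagged ERG Ets domain (1 uM in the protein solution; 300mM KCl, 50mM Tris-HCl, 1mM EDTA, 1mM DTT, pH 7.5) received compound, then a probe mix of 5 nM fluorescein-DNA and 100nM Texas-615-DNA. Fluorescence polarization was read for both dyes.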
# A number is an active result; i = inactive; ? = inconclusive; nt = not tested or not shown; ! = not active in a repeat; [ ] = remark or other dose. Unless noted, the call rests on the fitted dose curve; in most records, active means well fitted curve in the direction sought with a large enough effect; inconclusive means small, poorly fitted or top-dose-only effect, or another doubt; inactive means no such curve, though single readings can be large; an effect the other way counts as inactive or inconclusive.
SMILES,WRN helicase inh,BLM inh,KAT2A inh,APE1 inh,RECQ1 inh,ERG-DNA inh
CO[C@H]1COC(=O)[C@H]2CCCN2C(=O)[C@@H](C)COC(=O)C/C=C\[C@@H]1C,nt,i[12.4 µM],nt,?,i[11.5 µM],nt
CCNc1nc(NCC)n2c(SCC(=O)Nc3cccc(F)c3)nnc2n1,i,nt,i,11.9µM,nt,i
CCCCN1CCC[C@H]1CNC(=O)c1cc(C#N)c2ccccc2c1OC,nt,i,i,i,i,nt
CN(CCCS(=O)(=O)[O-])c1ccc(/C=C/c2ccc3ccccc3[n+]2C)cc1,i,i,i,i,nt,i
Cc1ccccc1Nc1c(-c2c(F)cccc2Cl)nc2ccc(Br)cn12,nt,i,i,nt,nt,i
COc1ccc2c(CNCCc3ccccc3)c(C(=O)O)n(Cc3cccc(F)c3)c2c1,nt,i,i,nt,nt,i
C=CCC(C)(O)c1ccc(OC)cc1 (centres undefined),nt,i,nt,i,i,nt
CSc1nc(N(CCO)CCO)c2sc3nc(-c4ccco4)c4c(c3c2n1)CCC4,13µM,i,?,i,i,i
C=N[C@@H](C(=O)N[C@@H]1C(=O)N2[C@@H]1SC(C)(C)[C@@H]2C(=O)O)c1ccccc1,nt,nt,nt,i,nt,nt
CCC1(C)Cc2sc3c(=O)[nH]c(=S)[nH]c3c2CO1 (centres undefined),i,i,25.1µM,i,i,i
COCCN(CCOC)C(=O)c1cc2c(=O)n3ccccc3nc2s1,i,i,17.8µM,i,i,i
CCCNC(=O)c1ccc(-c2nc(CS(=O)(=O)c3ccc(C)cc3)c(C)o2)cc1,nt,i,i,nt,nt,i
O=CN1CCc2c([nH]c3ccccc23)C1c1cccc2cccnc12 (centres undefined),nt,i,nt,i,i,nt
Cc1ccccc1N=Cc1cccc(O)c1O,11µM,i,i,?,?,i
COc1ccc(-c2nc3sc(CCNC(=O)C(=O)Nc4ccc(C)c(F)c4)c(C)n3n2)cc1,nt,i,i,nt,nt,i
COc1cccc2c1C(=O)c1c(O)c3c(c(O)c1C2=O)C[C@](O)(C(=O)CO)C[C@@H]3O[C@H]1C[C@H](N)[C@@H](O)[C@H](C)O1,nt,i,i,nt,nt,nt
c1ccc2c(NCCc3c[nH]c4ccccc34)c3ccccc3nc2c1,25µM,i,i,?,nt,i
CCOc1ccc(NC(=O)Cn2c(=O)n(CCCCC(=O)NCCc3ccc(Cl)cc3)c(=O)c3ccccc32)cc1,nt,i,i,nt,nt,i
Cc1ccccc1NC(=O)c1cccc(C(=O)Nc2ccccc2C)n1,i,i,i,i,nt,i
Cc1cc(C)cc(C(=O)N(C)[C@H](Cc2ccc(-c3ccccc3)cc2)C(=O)N[C@@H](Cc2c[nH]c3ccccc23)C(=O)O)c1,nt,i,31.6µM!,i,i,nt
CC(C)[C@H](NC(=O)[C@@H](Cc1c[nH]c2ccccc12)NC(=O)[C@H](Cc1ccc(O)cc1)NC(=O)[C@@H](N)CC(=O)O)C(=O)N[C@H](Cc1c[nH]c2ccccc12)C(=O)N[C@H](Cc1c[nH]c2ccccc12)C(=O)N[C@@H](CCCCN)C(N)=O,nt,i,i,i,20µM,nt
O=C(Cn1c2ccccc2c(=O)c2ccccc21)N/N=C/c1ccc(N2CCCC2)c([N+](=O)[O-])c1,i,i,i,i,i,i
CN(C)CC/C=C1\c2ccccc2COc2ccc(CC(=O)O)cc21,nt,i,i,nt,nt,nt
C[C@@H]1NC(=O)c2cc([N+](=O)[O-])cc(I)c2OCC[C@@H](C(N)=O)NC(=O)[C@H](CCCCN)NC1=O,i,i,i,i,i,i
Cc1cc(C)nc(SCc2ccc(C(=O)N/N=C3\CCCC(=O)C3)cc2)n1,i,i,i,i,22.4µM,i
SMILES,WRN helicase inh,BLM inh,KAT2A inh,APE1 inh,RECQ1 inh,ERG-DNA inh
O=C(N/N=C/c1ccc(OC(=O)c2ccc([N+](=O)[O-])cc2)cc1)c1cccnc1,i,i,i,i,nt,i
CN(C)c1ccc2nc3ccc(=O)cc-3sc2c1,56µM,nt,nt,nt,nt,nt
Cc1cccc2c(N=NC(=O)c3ccc(NS(=O)(=O)c4cccs4)cc3)c(O)[nH]c12,20µM,nt,i,?,nt,i
O=C1OCCN1C(=O)[C@H]1[C@H](c2ccccc2)C(c2ccccc2)=NN1c1ccccc1,i,i,28µM,i,i,i
Cc1ccc(-c2cc(C(=O)N3CC(C)CC(C)C3)c3ccccc3n2)o1 (centres undefined),50µM,i,i,i,nt,i
NCCCC[C@H](NC(=O)[C@@H](Cc1ccccc1)NC(=O)[C@H](Cc1c[nH]c2ccccc12)NC(=O)[C@@H](CCCCN)NC(=O)[C@@H](Cc1c[nH]c2ccccc12)NC(=O)[C@@H](N)Cc1cnc[nH]1)C(N)=O,nt,i,i,i,i,nt
Cc1cc(C)cc(C(O)c2ncc(-c3ccccc3)[nH]2)c1 (centres undefined),i,nt,nt,nt,nt,nt
Cc1ccc2c(=O)cc(C(=O)N(Cc3ccc(C(C)(C)C)cc3)C3CCS(=O)(=O)C3)oc2c1 (centres undefined),nt,i,i,nt,nt,i
O=C(CSc1nnc(Nc2ccccc2F)s1)NC(=O)CN1CCCC1=O,i,nt,i,11µM,nt,i
CCNc1nc(NCC)n2c(SCC(=O)Nc3cccc(Cl)c3)nnc2n1,i,nt,i,26.7µM,nt,i
O=C(Nc1ccc(F)cc1Cl)C1CCN(c2ncnc3c2nc2n3CCCCC2)CC1,nt,i,i,nt,nt,i
O=C(COc1ccc2c(c1)oc(=O)c1ccccc12)N[C@@H](Cc1c[nH]c2ccccc12)C(=O)O,i,i,25µM,i,nt,i
CCOc1cccc(/C=C(/C#N)c2nc3ccccc3[nH]2)c1OCC(=O)O,i,i,i,i,nt,i
O=P(O)(O)C(O)(Cn1ccnc1)P(=O)(O)O,nt,i,i,i,i,nt
CCOC(=O)c1ccc(S(=O)(=O)N2CCN(C)CC2)cc1,i,i,3.5µM,i,i,nt
NC(=O)N/N=C/c1ccc(-c2ccc(S(=O)(=O)Nc3ncccn3)cc2)o1,i[11.6 µM],nt,i,i,nt,i
CC(/C=C/c1ccco1)=N\NC(=O)c1cc(C)[nH]n1,?,i,i,i,32µM,i
CCCCCCCCCCCC,nt,i,i,i,i,nt
O=C(CCSCc1cnn(-c2ccccc2)c1-n1cccc1)NCc1ccccc1Cl,nt,i,i,nt,nt,i
